# Source: the supplement of paper PMC10849652
# Targets with a hit are over-represented here; the source holds about 7,900 in all. About 0.6% of all pairs of compound and target were hits.
# Compound: Cc1sc2c(c1C)C(c1ccc(Cl)cc1)=N[C@@H](CC(=O)OC(C)(C)C)c1nnc(C)n1-2
# Assay: log2 fold change, soluble protein after heating vs DMSO (PISA); higher = thermal stabilisation; K562 cells, 10 uM, 30 min; active = over 0.2 and 3.5 SD of the protein, either way, in both replicates (recomputed)
# Summary of the method: (§1)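 Soluble protein was quantified by TMTpro 16plex LC-MS/MS after channel sums were equalised. It was obtained as the supernatant after 21,000xg for 90 min from pooled aliquots of K562 cells (2×10^6 cells/mL, 10 μM compound, 30 min) heated for 3 min across 48°C-58°C and extracted in PBS with 0.5% NP-40 at 4°C. Thermal stability values are relative to control samples and come from duplicates. They are given as log2 fold changes.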
# Chain of UniProt Q9BTX3 (Q9BTX3 whole entry, looked up): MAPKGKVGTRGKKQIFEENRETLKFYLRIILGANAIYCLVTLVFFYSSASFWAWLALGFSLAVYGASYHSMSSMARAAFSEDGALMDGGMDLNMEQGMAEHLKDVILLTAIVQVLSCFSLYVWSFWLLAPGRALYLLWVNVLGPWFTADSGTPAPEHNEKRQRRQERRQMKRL
# Chain of UniProt Q9UID3 (Q9UID3 whole entry, looked up): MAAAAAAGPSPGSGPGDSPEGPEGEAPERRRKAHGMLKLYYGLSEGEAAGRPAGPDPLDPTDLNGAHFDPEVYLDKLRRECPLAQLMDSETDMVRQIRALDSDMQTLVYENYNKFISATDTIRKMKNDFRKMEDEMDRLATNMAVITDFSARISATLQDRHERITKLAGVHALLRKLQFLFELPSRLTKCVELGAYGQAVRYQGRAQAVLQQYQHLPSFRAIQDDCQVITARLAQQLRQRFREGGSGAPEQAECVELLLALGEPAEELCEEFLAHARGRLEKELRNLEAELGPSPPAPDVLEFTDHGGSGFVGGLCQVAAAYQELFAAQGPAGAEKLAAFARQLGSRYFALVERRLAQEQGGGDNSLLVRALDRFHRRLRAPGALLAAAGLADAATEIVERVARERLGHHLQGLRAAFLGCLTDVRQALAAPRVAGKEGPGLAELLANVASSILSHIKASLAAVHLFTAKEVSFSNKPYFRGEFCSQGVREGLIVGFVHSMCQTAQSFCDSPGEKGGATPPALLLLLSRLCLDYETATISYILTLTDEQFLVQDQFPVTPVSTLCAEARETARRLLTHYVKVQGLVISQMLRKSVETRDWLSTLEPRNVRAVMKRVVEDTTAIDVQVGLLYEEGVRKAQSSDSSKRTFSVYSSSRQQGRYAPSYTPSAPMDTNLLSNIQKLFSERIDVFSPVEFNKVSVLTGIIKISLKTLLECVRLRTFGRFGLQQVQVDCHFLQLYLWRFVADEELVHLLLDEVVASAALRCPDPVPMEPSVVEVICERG
# Chain of UniProt P30291 (P30291 whole entry, looked up): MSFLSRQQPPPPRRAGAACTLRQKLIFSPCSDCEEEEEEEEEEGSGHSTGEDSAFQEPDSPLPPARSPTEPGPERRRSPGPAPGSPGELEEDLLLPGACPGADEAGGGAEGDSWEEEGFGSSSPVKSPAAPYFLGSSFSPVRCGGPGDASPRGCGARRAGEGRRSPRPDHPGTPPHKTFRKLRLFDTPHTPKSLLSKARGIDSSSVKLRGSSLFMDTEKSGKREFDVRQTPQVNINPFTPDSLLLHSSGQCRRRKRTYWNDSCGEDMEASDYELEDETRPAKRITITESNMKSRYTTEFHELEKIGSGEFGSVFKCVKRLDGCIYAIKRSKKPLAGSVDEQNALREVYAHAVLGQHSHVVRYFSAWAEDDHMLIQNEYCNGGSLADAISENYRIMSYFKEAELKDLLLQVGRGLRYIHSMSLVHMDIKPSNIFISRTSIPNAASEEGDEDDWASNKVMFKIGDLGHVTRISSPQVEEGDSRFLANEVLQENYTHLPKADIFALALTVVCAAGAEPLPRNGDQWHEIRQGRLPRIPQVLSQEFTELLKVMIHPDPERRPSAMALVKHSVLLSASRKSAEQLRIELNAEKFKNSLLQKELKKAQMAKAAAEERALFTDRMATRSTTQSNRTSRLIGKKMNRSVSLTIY
# Chain of UniProt Q86UV5 (Q86UV5 whole entry, looked up): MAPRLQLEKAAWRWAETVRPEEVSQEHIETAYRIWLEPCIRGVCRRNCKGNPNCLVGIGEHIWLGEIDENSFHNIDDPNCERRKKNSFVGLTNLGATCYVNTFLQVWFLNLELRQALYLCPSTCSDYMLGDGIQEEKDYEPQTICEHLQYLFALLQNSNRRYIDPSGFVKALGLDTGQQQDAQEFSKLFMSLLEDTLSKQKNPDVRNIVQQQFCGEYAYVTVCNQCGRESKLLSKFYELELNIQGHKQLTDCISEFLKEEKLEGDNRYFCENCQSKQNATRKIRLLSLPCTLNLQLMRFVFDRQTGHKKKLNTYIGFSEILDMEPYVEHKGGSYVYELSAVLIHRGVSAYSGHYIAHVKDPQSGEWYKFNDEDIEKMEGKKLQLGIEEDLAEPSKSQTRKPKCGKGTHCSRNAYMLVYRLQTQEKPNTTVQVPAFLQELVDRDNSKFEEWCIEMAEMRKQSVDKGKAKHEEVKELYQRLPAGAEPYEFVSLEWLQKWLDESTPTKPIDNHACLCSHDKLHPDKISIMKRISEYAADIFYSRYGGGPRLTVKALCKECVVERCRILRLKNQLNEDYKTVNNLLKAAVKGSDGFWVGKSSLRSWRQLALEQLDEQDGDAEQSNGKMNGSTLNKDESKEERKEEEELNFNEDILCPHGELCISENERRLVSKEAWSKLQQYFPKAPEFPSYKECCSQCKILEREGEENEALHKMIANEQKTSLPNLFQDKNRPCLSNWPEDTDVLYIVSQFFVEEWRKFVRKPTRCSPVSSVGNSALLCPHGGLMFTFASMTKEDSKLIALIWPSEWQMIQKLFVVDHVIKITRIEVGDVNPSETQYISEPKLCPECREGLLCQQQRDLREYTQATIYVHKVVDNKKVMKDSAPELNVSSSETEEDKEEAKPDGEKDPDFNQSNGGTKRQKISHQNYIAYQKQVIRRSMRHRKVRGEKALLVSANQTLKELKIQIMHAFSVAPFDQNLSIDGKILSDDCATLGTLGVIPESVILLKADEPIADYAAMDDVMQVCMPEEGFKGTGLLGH
# Chain of UniProt P02585 (P02585 whole entry, looked up): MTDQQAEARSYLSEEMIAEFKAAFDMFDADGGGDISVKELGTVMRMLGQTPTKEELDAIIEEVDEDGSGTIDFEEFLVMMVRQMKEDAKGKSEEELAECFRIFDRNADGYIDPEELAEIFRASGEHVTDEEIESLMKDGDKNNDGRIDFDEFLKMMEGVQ
# Chain of UniProt Q96AJ9 (Q96AJ9 whole entry, looked up): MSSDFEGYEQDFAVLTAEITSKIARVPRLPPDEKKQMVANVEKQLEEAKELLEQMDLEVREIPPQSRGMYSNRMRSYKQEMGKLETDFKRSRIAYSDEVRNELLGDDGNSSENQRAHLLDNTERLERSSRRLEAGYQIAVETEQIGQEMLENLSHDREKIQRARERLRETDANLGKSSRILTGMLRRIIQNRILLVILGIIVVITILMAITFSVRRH
# Chain of UniProt Q8NCE0 (Q8NCE0 whole entry, looked up): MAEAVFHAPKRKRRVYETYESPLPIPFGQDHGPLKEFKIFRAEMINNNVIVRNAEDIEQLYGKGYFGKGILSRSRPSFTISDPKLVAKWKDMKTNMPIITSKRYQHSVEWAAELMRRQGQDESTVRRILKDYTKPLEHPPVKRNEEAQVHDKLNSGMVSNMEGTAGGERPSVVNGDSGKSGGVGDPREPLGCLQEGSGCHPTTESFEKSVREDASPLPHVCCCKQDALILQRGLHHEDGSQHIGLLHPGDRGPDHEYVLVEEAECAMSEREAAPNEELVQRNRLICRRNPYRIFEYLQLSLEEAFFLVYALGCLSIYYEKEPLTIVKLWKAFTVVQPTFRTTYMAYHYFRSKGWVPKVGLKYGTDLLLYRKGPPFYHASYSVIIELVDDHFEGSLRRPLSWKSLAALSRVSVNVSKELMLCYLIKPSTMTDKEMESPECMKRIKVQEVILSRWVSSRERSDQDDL
# Chain of UniProt Q96DX7 (Q96DX7 whole entry, looked up): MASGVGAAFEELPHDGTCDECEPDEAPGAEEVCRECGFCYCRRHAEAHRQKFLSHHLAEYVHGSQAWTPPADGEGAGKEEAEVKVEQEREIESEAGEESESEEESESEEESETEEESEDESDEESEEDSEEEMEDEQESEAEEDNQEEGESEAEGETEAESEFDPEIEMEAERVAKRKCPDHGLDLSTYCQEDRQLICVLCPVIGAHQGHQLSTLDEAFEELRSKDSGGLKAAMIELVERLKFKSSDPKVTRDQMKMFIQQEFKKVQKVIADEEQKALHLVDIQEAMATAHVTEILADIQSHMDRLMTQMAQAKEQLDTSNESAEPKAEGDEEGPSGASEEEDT
# Chain of UniProt Q7Z392 (Q7Z392 whole entry, looked up): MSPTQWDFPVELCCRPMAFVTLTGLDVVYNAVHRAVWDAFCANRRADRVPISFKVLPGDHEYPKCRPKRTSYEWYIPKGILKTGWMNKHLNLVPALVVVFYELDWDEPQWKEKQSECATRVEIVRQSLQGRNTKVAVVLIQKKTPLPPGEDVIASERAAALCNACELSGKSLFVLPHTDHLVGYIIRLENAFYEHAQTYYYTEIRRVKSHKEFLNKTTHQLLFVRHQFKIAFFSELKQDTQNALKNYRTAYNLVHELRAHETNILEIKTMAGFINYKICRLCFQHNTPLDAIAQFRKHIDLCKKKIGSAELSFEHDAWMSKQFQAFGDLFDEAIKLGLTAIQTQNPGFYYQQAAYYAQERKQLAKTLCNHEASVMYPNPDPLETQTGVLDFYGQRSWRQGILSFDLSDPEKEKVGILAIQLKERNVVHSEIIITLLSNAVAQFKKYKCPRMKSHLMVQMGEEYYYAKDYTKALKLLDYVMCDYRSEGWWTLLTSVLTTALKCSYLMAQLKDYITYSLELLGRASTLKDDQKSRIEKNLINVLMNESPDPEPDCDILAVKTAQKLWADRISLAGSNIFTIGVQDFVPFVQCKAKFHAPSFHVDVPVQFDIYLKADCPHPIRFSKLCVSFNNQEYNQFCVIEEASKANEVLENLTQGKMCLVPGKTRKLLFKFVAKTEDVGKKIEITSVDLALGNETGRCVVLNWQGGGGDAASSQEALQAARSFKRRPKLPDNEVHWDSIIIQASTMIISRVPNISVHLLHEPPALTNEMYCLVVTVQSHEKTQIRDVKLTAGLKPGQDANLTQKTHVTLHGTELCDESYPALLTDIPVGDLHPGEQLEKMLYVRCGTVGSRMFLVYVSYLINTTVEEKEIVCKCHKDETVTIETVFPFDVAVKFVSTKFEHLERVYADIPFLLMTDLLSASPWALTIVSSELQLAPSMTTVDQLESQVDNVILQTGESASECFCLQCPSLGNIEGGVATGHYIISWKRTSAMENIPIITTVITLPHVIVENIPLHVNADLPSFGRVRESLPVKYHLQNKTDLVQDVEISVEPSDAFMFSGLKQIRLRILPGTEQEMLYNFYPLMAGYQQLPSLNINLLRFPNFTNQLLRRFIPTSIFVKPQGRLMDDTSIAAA
row,Target,log2 fold change
1,VTI1A (UniProt Q96AJ9),-0.023 (inactive)
2,"VARS2, A0A0G2JL52",-0.004 (inactive)
3,WEE1 (UniProt P30291),0.132 (inactive)
4,TMEM208 (UniProt Q9BTX3),-0.14 (inactive)
5,TNNC2 (UniProt P02585),-0.624 (inactive)
6,USP48 isoform 8 (UniProt Q86UV5),-0.012 (inactive)
7,TRIM44 (UniProt Q96DX7),-0.006 (inactive)
8,WARS1 (UniProt G3V227),0.333 (inactive)
9,UPF3B (UniProt Q9BZI7),0.363 (inactive)
10,VPS51 (UniProt Q9UID3),-0.048 (inactive)
11,TRAPPC11 (UniProt Q7Z392),-0.031 (inactive)
12,TSEN2 (UniProt Q8NCE0),-0.027 (inactive)
13,XIAP (UniProt P98170),0.048 (inactive)

# Compound: c1ccc([C@@H]2C[C@H]2NC2CCNCC2)cc1
# Assay: as above
# Summary of the method: as §1
row,Target,log2 fold change
1,TMEM8A (UniProt Q9HCN3),0.094 (inactive)
2,VPS41 (UniProt P49754),-0.052 (inactive)
3,VPS28 (UniProt Q9UK41),-0.01 (inactive)
4,VPS35L (UniProt Q7Z3J2),0 (inactive)
5,USP7 (UniProt Q93009),-0.062 (inactive)
6,WDR11 (UniProt Q9BZH6),0.023 (inactive)
7,VAMP7 (UniProt P51809),0.015 (inactive)
8,TRAPPC13 isoform 5 (UniProt A5PLN9),-0.017 (inactive)
9,UBC (UniProt P0CG48),-0.061 (inactive)
10,UBE2Q1 (UniProt Q7Z7E8),0.062 (inactive)
11,TOP2A isoform 4 (UniProt P11388),0.002 (inactive)
12,TMEM106B (UniProt Q9NUM4),0.034 (inactive)
13,TMEM223 (UniProt A0PJW6),-0.024 (inactive)
14,TRAM1 (UniProt Q15629),-0.018 (inactive)
15,TNFRSF8 (UniProt P28908),0.021 (inactive)
16,TRMT10C (UniProt Q7L0Y3),-0.08 (inactive)
17,TXNL1 (UniProt O43396),0.015 (inactive)
18,VPS18 (UniProt Q9P253),0.004 (inactive)

row,Target,log2 fold change
1,XRCC5 (UniProt P13010),-0.003 (inactive)
2,VKORC1 (UniProt Q9BQB6),-0.012 (inactive)
3,UBIAD1 (UniProt Q9Y5Z9),0.093 (inactive)
4,TMEM164 (UniProt Q5U3C3),0.068 (inactive)
5,VPS16 (UniProt Q9H269),-0.038 (inactive)
6,VTI1A (UniProt Q96AJ9),0.07 (inactive)
7,"VARS2, A0A0G2JL52",-0.015 (inactive)
8,WEE1 (UniProt P30291),0.11 (inactive)
9,TMEM208 (UniProt Q9BTX3),0.031 (inactive)
10,TNNC2 (UniProt P02585),0.031 (inactive)
11,USP48 isoform 8 (UniProt Q86UV5),0.119 (inactive)
12,TRIM44 (UniProt Q96DX7),0.012 (inactive)
13,WARS1 (UniProt G3V227),-0.185 (inactive)
14,UPF3B (UniProt Q9BZI7),-0.001 (inactive)
15,VPS51 (UniProt Q9UID3),-0.044 (inactive)
16,TRAPPC11 (UniProt Q7Z392),0.027 (inactive)
17,TSEN2 (UniProt Q8NCE0),0.03 (inactive)
18,XIAP (UniProt P98170),0.002 (inactive)
